# SMN2 splice enh = enhancers of SMN2 splice variant expression; Potency, µM (top dose mostly 46.1 µM), inactives show at the highest dose activity change, positive = activation, actives largely listed as activators; HEK293 SMN2-luciferase splicing reporter, luminescence, 30-36 h; AID 1458; hit rate 2.8% among 210,000; also: % of control where 0% means no effect; nearly all actives have a fitted effect of over 55% in size
#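 HEK293 cells carry an SMN2 […]–luciferase reporter in which exon 7 inclusion puts luciferase in frame. Cells were plated 10-12 h before compound addition, then incubated 30-36 h at 37C. ONE-Glo luminescence was read; sodium butyrate at 4.5 mM final served as control.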
# Rab9 prom act = activators of Rab9 promoter. Huh7 Rab9 promoter-luciferase reporter, luminescence, 24 h. Potency, µM (top dose mostly 9.22 µM), for inactives: at the top dose activation, negative = inhibition, most hits filed as activators. hit rate 2.8% among 320,000. AID 485297; also: % of control where 0% means no effect; nearly all actives have a fitted effect of over 60% in size
#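 Cell-based reporter: Huh7 stable for Rab9 promoter-driven luciferase, plated in reduced-serum medium with 10% FBS at 1500 cells/well, compound-treated 24 h at 37 °C, luminescence read after 10 min reagent.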
# NPC1 promoter act = activators of NPC1 promoter; Huh7 NPC1 promoter luciferase reporter, 24 h; Potency, µM (top dose mostly 9.22 µM), inactives show at the top dose activation, actives largely listed as activators; hit rate 2.4% among 320,000; also: % of control where 0% means no effect; nearly all actives have a fitted effect of over 60% in size
#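 Luminescence from an NPC1 promoter-driven luciferase reporter in stably transfected Huh7 cells was measured after 24 h compound treatment at 37 °C, followed by 10 min ambient incubation with luciferase detection reagent.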
# FLuc modulator = counter-screen for miR-21 project: firefly luciferase inhibitors or activators. P08659. purified FLuc, Km substrates, luminescence inhibition. Potency, µM (titrated, usually from 57.5 µM), inactives show at the highest dose activity change, negative = inhibition, usual class: inhibitors. hit rate 6.9% among 360,000;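 also: plate controls were vehicle for no effect and reference inhibitor for full effect; nearly all actives have a fitted effect of over 55% in size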
# Target sequence (P08659 whole entry, looked up): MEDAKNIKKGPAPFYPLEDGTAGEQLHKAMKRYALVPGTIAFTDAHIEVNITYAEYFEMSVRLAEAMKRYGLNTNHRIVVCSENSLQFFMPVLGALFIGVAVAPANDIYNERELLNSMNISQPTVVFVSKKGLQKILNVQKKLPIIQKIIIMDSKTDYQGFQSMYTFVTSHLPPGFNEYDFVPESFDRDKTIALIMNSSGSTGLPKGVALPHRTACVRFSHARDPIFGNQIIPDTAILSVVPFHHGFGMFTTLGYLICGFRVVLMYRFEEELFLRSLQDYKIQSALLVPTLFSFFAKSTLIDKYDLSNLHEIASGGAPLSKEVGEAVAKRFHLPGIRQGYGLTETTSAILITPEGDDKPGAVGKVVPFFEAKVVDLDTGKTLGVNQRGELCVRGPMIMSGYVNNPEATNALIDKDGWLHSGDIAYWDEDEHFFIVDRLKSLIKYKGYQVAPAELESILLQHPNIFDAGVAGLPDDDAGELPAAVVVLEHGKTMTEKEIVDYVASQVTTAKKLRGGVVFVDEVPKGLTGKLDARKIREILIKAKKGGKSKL
#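 Purified P. pyralis luciferase (10nM final) with 10uM D-luciferin and 10uM ATP (Km levels) in 50mM Tris acetate pH 7.5, 10mM Mg acetate, 0.01% Tween-20, 0.05% BSA; qHTS 6-point titration, ~60 µM downward; luminescence read.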
# ELG1 repair inh = ELG1-dependent DNA repair inhibition | Potency, µM (series often up to 46.1 µM), for the others: at the highest dose activity change, negative = inhibition, usual class: inhibitors | HEK293T ELG1-luciferase reporter, luminescence, 16 h; DNA damage induced by 5-fluorouridine | AID 504467 | hit rate 2.3% among 330,000; also: % is scaled to controls: 0 for no effect and ±100 for the full control effect; nearly all actives have a fitted effect of over 55% in size
#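 HEK293T cells expressing luciferase-tagged ELG1 (2,000/well) received 5-Fluorouridine plus compound or DMSO for 16 hr at 37 °C. Luciferase was read by ONE-Glo luminescence after 30 min at room temperature.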
# ELG1 genotoxic = induces genotoxicity in HEK293T cells with luciferase-tagged ELG1; HEK293T ELG1-luciferase reporter, luminescence, 16 h; Potency, µM (titrated, usually from 46 µM), for inactives: at the top dose activity change, positive = activation, usual class: activators; hit rate 1.3% among 330,000; AID 504466; also: % of control where 0% means no effect; nearly all actives have a fitted effect of over 60% in size
#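 16 hr compound incubation (37 °C, 5% CO2) of HEK293T cells carrying luciferase-tagged ELG1; luciferase then measured by ONE-Glo luminescence after 30 min at RT.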
# An asterisk follows results filed as active; u = inconclusive; x = not tested or not shown; [ ] = remark or other dose. Shown are actives, neighbours in structure and some others; about 9.2% of the full set was active somewhere. Calls follow the shape of the dose curve; as a rule, active = well fitted curve in the direction sought with a large enough effect; inconclusive = small, poorly fitted or top-dose-only effect, or another doubt; inactive = no such curve, though single readings can be large; an effect the other way counts as inactive or inconclusive. Potency is read from the fitted curve at half-maximal effect.
SMILES,SMN2 splice enh,Rab9 prom act,NPC1 promoter act,FLuc modulator,ELG1 repair inh,ELG1 genotoxic
NS(=O)(=O)c1ccc(CCNC(=O)c2ccncc2)cc1,x,-6.8%,-2.5%,1.9%,0.8%,1.1%
CCCNS(=O)(=O)c1ccc(CCC(=O)Nc2ccc3c(c2)OCCO3)cc1,-20.4%,-3.1%,-2.3%,-5.4%,-2.4%,-0.2%
COc1ccc(OC)c(S(=O)(=O)NCC(c2ccc(N(C)C)cc2)N2CCOCC2)c1 (stereo unspecified),x,x,x,-1.5%,x,x
CC(C)N(Cc1ccccc1)C(=O)c1cc2ccc3cccnc3c2[nH]1,x,x,x,19µM*,x,x
O=C(CCN1C(=O)/C(=C\c2ccccc2F)SC1=S)Nc1ccc(C(=O)O)c(O)c1,x,0.7%,-3.6%,5.36µM*,23.3%,3.2%
Cc1cc(C)n(-c2nc(NC(C)(C)C)nc(NC(C)(C)C)n2)n1,-48.9%,-4.5%,-1.3%,-0.2%,u,-4.3%
Cc1ccc(N/C=C/C(=O)C(C)(C)C)c(O)c1,4.0%,16.6%,4.2%,19µM*,-6.4%,10.2%
N#Cc1ccc(/C=C\c2nccc3c2[nH]c2ccccc23)cc1,-12.7%,11.3%,u,u,u,6.3%
O=C1C2C(C(=O)N1c1ccncc1)C1C=CC2C12CC2 (stereo unspecified),1.6%,-10.0%,4.7%,-0.5%,2.6%,1.8%
COc1cccc(NC(=O)CC(=O)c2ccc([N+](=O)[O-])cc2)c1,x,2.8%[1.84 µM],u,2.13µM*,u,7.7%
O=C1C2=C(Nc3ccccc3SC2c2ccco2)c2ccccc21 (stereo unspecified),-2.2%,12.8%,11.5%,u,20.8%,14.2%
COc1ccc(CC(=O)NC2CC(=O)N(c3cccc(F)c3)C2)cc1 (stereo unspecified),x,x,x,-5.6%,x,x
Cn1c(SCc2ccccc2)nnc1-c1c[nH]c2ccccc12,u,u,u,16.9µM*,u,14.6µM*
CCCCN1C(=O)CN(C2CCCCCC2)C(=O)C1c1ccc(OCCC)c(OC)c1 (stereo unspecified),x,x,x,-2.1%,x,x
CCOc1ccc(NC2CCCCC2NS(=O)(=O)c2ccccc2)cc1 (stereo unspecified),x,-3.5%,2.3%,2.4%,-8.0%,-4.2%
O=[N+]([O-])c1ccc(Cl)cc1Cl,3.7%,x,x,x,x,x
Cc1cccc(OCc2cc(-c3ccccc3)no2)c1C,x,u,u,12µM*,u,u
Cc1ccc(-c2nnc(CCC(=O)NCC3C4CC5CC(C4)CC3C5)o2)s1 (stereo unspecified),x,2.51µM*,u,19µM*,u,u
O=C(COC(=O)c1c2c(nc3ccccc13)/C(=C/c1cccc([N+](=O)[O-])c1)CCC2)NC1CCS(=O)(=O)C1 (stereo unspecified),-4.4%,-4.3%,-4.8%,0.0%,7.31µM*,-3.8%
COc1cccc(NC(=O)c2ccccc2)c1,x,1.78µM*,2.82µM*,10.7µM*,u,u
Cc1ccc(NC(=O)COC(=O)c2ccco2)cc1,x,-1.2%,-2.1%,16.9µM*,2.4%,4.3%
COc1ccc(-c2cc(C(=O)NC(C)c3ccccn3)c3ccccc3n2)cc1OC (stereo unspecified),x,-6.3%,-1.4%,7.57µM*,16.4µM*,-4.4%
CC(=O)c1ccc2noc(-c3cccc(C)c3)c2c1,-9.0%,12.5%,4.9%,u,0.0%,1.5%
C/[N+]([O-])=C/c1c(OCc2ccccc2)ccc2ccccc12,x,u,u,4.6%,u,u
CCOc1ccc(-c2nnc(SCC(=O)Oc3ccccc3)o2)cc1,x,x,x,-6.3%,x,x
SMILES,SMN2 splice enh,Rab9 prom act,NPC1 promoter act,FLuc modulator,ELG1 repair inh,ELG1 genotoxic
CN(Cc1ccccc1)Cc1nc2c(c(=O)n(C)c(=O)n2C)n1Cc1ccccc1Cl,-6.7%,-4.5%,-2.4%,6.5%,14.6µM*,-7.0%
COc1cccc(N2CC(NC(=O)COc3ccccc3F)CC2=O)c1 (stereo unspecified),x,x,x,-4.4%,x,x
O=C(CNC(=O)c1ccc2c(c1)OCCO2)N/N=C/c1ccc([N+](=O)[O-])cc1,x,1.7%,-5.0%,-0.2%,0.3%,u
COc1cc(OC)c(OC)cc1/C=N/n1c(C)nc2ccccc2c1=O,x,2.5%,2.1%,0.7%,-3.7%,-2.4%
COc1ccc2sc3ccccc3c(=O)c2c1,14.5%,u,u,6.75µM*,u,u
COc1cc(C(=O)Nc2ccc(N(C)C)cc2)cc(OC)c1OC,x,23.6%,3.6%,3.01µM*,u,u
Cc1ccc(NC(=O)/C(=C\c2ccc([N+](=O)[O-])cc2)NC(=O)c2ccccc2)cc1,-6.5%,-7.4%,-0.4%,0.3%,14.5%,-0.6%
COc1ccccc1Cn1nnc2c(=O)[nH]c(C3CCN(C(=O)c4ccc(F)cc4)CC3)nc21,-10.6%,-8.2%,-4.1%,-0.5%,u,3.2%
C=CCN(C(=O)C1CSC2(C)CCC(=O)N12)c1nc(-c2ccccc2)cs1 (stereo unspecified),x,7.2%,0.5%,-1.0%,u,18.3µM*
COc1ccc(NC(=O)c2cc(S(=O)(=O)N3CCCCC3)c[nH]2)cc1,x,2.6%,2.2%,7.2%,-4.8%,0.5%
O=C(NNc1c(Cl)cc(Cl)cc1Cl)c1cccc([N+](=O)[O-])c1,-12.4%,-8.2%,0.3%,3.6%,14.1%,-1.5%
O=[N+]([O-])c1nn(-c2ccc3c(c2)OCCO3)n(O)c1=NCc1ccc(F)cc1Cl,3.55µM*,2.82µM*,u,u,u,u
CCN(CC)c1ccc(/C=N/NC(=O)C2CC2)cc1,x,u,16.0%,15.1µM*,u,u
CC(=O)Oc1cc(C(F)(F)F)ccc1C(=O)O,-4.7%[20.6 µM],x,x,x,x,x
COc1cccc(-c2nc(CCl)cs2)c1,-8.4%,5.6%,-4.8%,26.9µM*,5.5%,1.2%
CCc1noc(C)c1C(=O)NCCc1ccccc1,x,u,u,u,u,16.4µM*
COc1ccc(-c2noc(N3CCC(C(=O)Nc4ccccc4OC)CC3)n2)cc1,x,23.9%,-5.1%,u,23.1µM*,-0.3%
COc1ccc(OCc2cc(C(=O)N(C)Cc3cc(C4CC4)n[nH]3)no2)c(Cl)c1,x,2.82µM*,3.55µM*,12µM*,u,u
CCn1ccc(C(=O)NC2=NCCS2)n1,44.2%,15.3%,-1.5%,-15.6%,u,5.5%
c1csc(-c2nnc(-c3ccc(N4CCOCC4)cc3)o2)c1,1.26µM*,0.631µM*,0.355µM*,1.2µM*,u,1.3µM*
CCCCC(=O)N/C(N)=N/c1nc2ccccc2o1,x,1.78µM*,1.26µM*,3.01µM*,u,u
Cc1cccc(NC(=O)CSc2nsc(SCC(=O)Nc3cccc(C)c3)c2C#N)c1,9.8%[1.84 µM],17.8%,0.5%,0.6%,8.2µM*,2.2%
O=C(CCS(=O)(=O)c1cccs1)Nc1ccc(C(=O)Nc2cccc(Cl)c2)cc1,u,x,x,-4.6%,x,x
CCCCN1CN=C(Nc2nc3ccccc3o2)NC1,29.0%,3.55µM*,u,u,u,u

# Assay outcomes deposited in PubChem by National Center for Advancing Translational Sciences (NCATS).
